In all, about 69,000 compounds went through this assay and about 8,600 (12%) showed an effect of 50% or more. Only a selection was taken, and strong results are over-represented in it overall.
test system: Plasmodium berghei; test: Screen against P. berghei liver stage (PbLuc), transformed with Luciferase, at 10uM; type: functional, HepG2; settings: tested at 10 uM

Question: For CCC(C(=O)N(C)CCC1=CCN(C)CC1)c1ccccc1 (configuration not stated), which INHIBITION is on record?
Answer: 24%

Question: For NC(=O)c1ccc(N2CCN(Cc3ccc(F)cc3Cl)CC2)nn1, which INHIBITION is on record?
Answer: 81.2%

Question: For CCO[C@H]1C[C@@H](O)C12CCN(C1CCN(c3ccccc3)CC1)CC2, which INHIBITION is on record?
Answer: 25.8%

Question: O=C(NC1CC1)c1cccc(S(=O)(=O)NCCc2nc(C3CC3)no2)c1 was tested. Which INHIBITION did it give?
Answer: -86.5%

Question: CNC(=O)Cc1ccc(NC(=O)NCC(C)c2ncc(C)s2)cc1 (configuration not stated) was tested. Which INHIBITION did it give?
Answer: 14.8%

Question: O=C(c1ccncn1)N1CCC[C@]2(C[C@H](Oc3ncccc3F)CO2)C1 was tested. Which INHIBITION did it give?
Answer: -10.3%

Question: How did the INHIBITION turn out when COc1ccc2[nH]c3c(N(C)CC4OCCO4)ncnc3c2c1 was run?
Answer: -112%

Question: How did the INHIBITION turn out when CCn1nnc2c1C(COCCN(C)C)CN(Cc1ccc(C)s1)C2 (configuration not stated) was run?
Answer: -22.1%

Question: Which INHIBITION does the source give for CC(=O)N1CCc2[nH]cnc2C12CCN(C(=O)CCn1cccn1)CC2 here?
Answer: 35.2%

Question: O=C(c1ccccc1-c1ccccc1)N1CCOC2(CNCCOC2)C1 (configuration not stated) was tested. Which INHIBITION did it give?
Answer: -16.5%

Question: For CC(C)(C)c1n[nH]c(C2CN(C(=O)c3cc(C4CC4)on3)CCO2)n1 (configuration not stated), which INHIBITION is on record?
Answer: 35.5%

Question: For Cc1ccc(C(O)CNC(=O)Nc2cc(C)nn2C)cc1 (configuration not stated), which INHIBITION is on record?
Answer: -11.735%

Question: With CCc1ccc(NC(=O)N2Cc3c(CN(C)C)nn(C)c3C2)cc1 as the compound, how does the INHIBITION read?
Answer: 33%

Question: O=C(O)c1ccn(-c2cccc(NC(=O)c3ccccc3Cl)c2)n1 was tested. Which INHIBITION did it give?
Answer: 52.6%

Question: How did the INHIBITION turn out when CCOc1ccccc1CN1CCc2nc3ccsc3c(=O)n2CC1 was run?
Answer: 49.6%

Question: Cc1occc1CNC(=O)C1(C)CCCN1C(=O)c1ccccc1 (configuration not stated) was tested. Which INHIBITION did it give?
Answer: 28.7%

Question: For CCn1cc(N)c(-c2nnc3n2CCCC3)n1, which INHIBITION is on record?
Answer: 21.9%

Question: CC(=O)N(C)Cc1ncn2c1CN(C(=O)CC1CC1)CCC2 was tested. Which INHIBITION did it give?
Answer: -31.2%

Question: With Cc1cccc(CN2C[C@@H]3COC[C@]3(CNC(=O)c3ccsc3)C2)n1 as the compound, how does the INHIBITION read?
Answer: 39.8%

Question: With Cc1cc(C)nc(Nc2cccc(C3CCCN(C(C)C)C3)n2)n1 (configuration not stated) as the compound, how does the INHIBITION read?
Answer: -21.4%

Question: With COc1ccc(NC(=O)C2CC(=O)N(C)C2)cn1 (configuration not stated) as the compound, how does the INHIBITION read?
Answer: 45.7%

Question: How did the INHIBITION turn out when CCNS(=O)(=O)c1cccc(CSC)c1 was run?
Answer: 19.4%

Question: Fc1ccc(CN2CCOCC3(CCN(Cc4nccs4)C3)C2)cc1 (configuration not stated) was tested. Which INHIBITION did it give?
Answer: 7.24%

Question: With Cc1nn(C)c(Cl)c1C1CCCN1c1ncnc2sccc12 (configuration not stated) as the compound, how does the INHIBITION read?
Answer: 42.6%

Question: How did the INHIBITION turn out when Cn1ccnc1CN1CCC2(CCCN2c2ncccn2)CC1 was run?
Answer: 21.7%

Question: With CCCOc1cc(C)ccc1NC(=O)N(C)C as the compound, how does the INHIBITION read?
Answer: 24.2%

Question: Which INHIBITION does the source give for c1ccc(CCN2CCc3c(ncn3C3CC3)C2)nc1 here?
Answer: -24.7%

Question: How did the INHIBITION turn out when CN1CC2(CCN(C(=O)c3cn4cccnc4n3)CC2)CC1=O was run?
Answer: -28.9%

Question: Which INHIBITION does the source give for CC(C)(C)n1cc(NC(=O)C2CN(Cc3ccccc3)CCO2)cn1 (configuration not stated) here?
Answer: -43.3%

Question: Which INHIBITION does the source give for O=C(NCCc1cccc(F)c1)c1nc2c(s1)CCCN2C(=O)C1CC1 here?
Answer: 52.1%

Question: Which INHIBITION does the source give for CCn1cnnc1C1CCN(C(=O)COc2ccccc2OC)CC1 here?
Answer: -41.6%

Question: For O=C(Nc1cnccn1)[C@@H]1C[C@H]2OCC[C@H]2N(Cc2ccsc2)C1, which INHIBITION is on record?
Answer: -38.9%

Question: With COc1c(NC(=O)N(C)CCOc2ccccc2)c(C)nn1C as the compound, how does the INHIBITION read?
Answer: -24.6%

Question: Which INHIBITION does the source give for COCCN1CCN(CC(O)c2ccc(OC(F)(F)F)cc2)CC1 (configuration not stated) here?
Answer: -24.2%

Question: How did the INHIBITION turn out when Cc1cc(F)ccc1CNCCn1cccn1 was run?
Answer: 30.1%

Question: For CNS(=O)(=O)c1ccc(CN2CCCN(Cc3ccncc3)CC2)cc1, which INHIBITION is on record?
Answer: 55.7%

Question: For CN(C)c1nc(N)nc(CN2CCC(c3ccccc3)CC2)n1, which INHIBITION is on record?
Answer: 67.8%

Question: Which INHIBITION does the source give for CCN(C)CC(=O)N1CCCC(c2nnc(CN3CCOCC3)n2C)C1 (configuration not stated) here?
Answer: 55.7%

Question: Which INHIBITION does the source give for CCC(C)C(=O)N(Cc1ccccn1)C1CC1 (configuration not stated) here?
Answer: 36.9%

Question: CCc1nc(CN(C(C)=O)C2CCN(CCc3cccs3)C2)no1 (configuration not stated) was tested. Which INHIBITION did it give?
Answer: 36.1%

Question: Cn1ncc2c(NCCOCc3ccccc3)nc(C3CCCC3)nc21 was tested. Which INHIBITION did it give?
Answer: 71.2%

Question: Cc1c(S(=O)(=O)N2CCOCC2)cc2c(C)cc(=O)n3c2c1CCC3 was tested. Which INHIBITION did it give?
Answer: 2.45%

Question: With CC(=O)c1ccc(S(=O)(=O)N2CCCC2CN2CCCC2)cc1 (configuration not stated) as the compound, how does the INHIBITION read?
Answer: 51.1%

Question: With Cc1nnsc1-c1nnc2sc(C(C)C)nn12 as the compound, how does the INHIBITION read?
Answer: 12.5%

Question: How did the INHIBITION turn out when O=C(O)CNc1cc(-c2cc(C3CC3)ncn2)c2cc[nH]c2n1 was run?
Answer: 19.5%

Question: O=C(c1cccc2ccnn12)N1CCC[C@H]1CN1CCCC1 was tested. Which INHIBITION did it give?
Answer: 19.8%

Question: With Cc1cccc(CNC2CC(=O)N(Cc3cccc(F)c3)C2)c1 (configuration not stated) as the compound, how does the INHIBITION read?
Answer: 13.87%

Question: With c1ccc(-n2cc(CN3CCCC3Cn3cccn3)nn2)cc1 (configuration not stated) as the compound, how does the INHIBITION read?
Answer: -18%

Question: CNC(=O)c1cc2c(nc1NCC1CC1)CCNCC2 was tested. Which INHIBITION did it give?
Answer: 9.72%

Question: CCC(NC(=O)CC1CCN(C(C)C)CC1)c1cn2cccnc2n1 (configuration not stated) was tested. Which INHIBITION did it give?
Answer: 51.3%

Question: With Cc1nn(C)c(C)c1CC(=O)NCC1(C(N)=O)CCOCC1 as the compound, how does the INHIBITION read?
Answer: 47.7%

Question: With CCCN1CCN(C(=O)Nc2ccccc2Cl)[C@H]2CS(=O)(=O)C[C@H]21 as the compound, how does the INHIBITION read?
Answer: -32.9%

Question: For Cn1cc(CCC(=O)N2C[C@@H]3CC[C@H]2CN(Cc2cccnc2)C3)cn1, which INHIBITION is on record?
Answer: 40.2%

Question: How did the INHIBITION turn out when O=C(NCCn1nc2ccccn2c1=O)c1scnc1Cl was run?
Answer: 17.02%

Question: Which INHIBITION does the source give for CN(C)[C@@H]1CN(Cc2ccoc2)C[C@@H]2CCCO[C@@H]21 here?
Answer: 25.6%

Question: For O=S1(=O)CCC(N(Cc2nc3ccccc3o2)Cc2cccs2)C1 (configuration not stated), which INHIBITION is on record?
Answer: -32.5%

Question: Cc1ccc(NC2CCN(C(=O)c3cccc4cccnc34)CC2)nn1 was tested. Which INHIBITION did it give?
Answer: 11.9%

Question: How did the INHIBITION turn out when CCN1N=C(C(=O)N2CCCC(c3noc(C)n3)C2)CCC1=O (configuration not stated) was run?
Answer: 34.1%

Question: Which INHIBITION does the source give for Cc1nn(-c2ccccc2)cc1C(=O)N1CCCC(n2cccn2)C1 (configuration not stated) here?
Answer: 66.4%

Question: Which INHIBITION does the source give for CC(C)C(=O)N1CCC(c2nc3c([nH]2)CCCNC3=O)CC1 here?
Answer: 25.9%

Question: How did the INHIBITION turn out when CO[C@H]1CCN(S(=O)(=O)c2cccs2)[C@H]1Cc1ccncc1 was run?
Answer: 7.77%

Question: Cn1nc(C(=O)NCc2ccccc2C(F)(F)F)c2c1CCS(=O)(=O)C2 was tested. Which INHIBITION did it give?
Answer: 45.8%

Question: For CCn1nnc2c1C(COCCN(C)C)CN(c1nncs1)C2 (configuration not stated), which INHIBITION is on record?
Answer: 57.1%

Question: COCCc1noc(CN(C)c2nc(C)nc(C)c2C)n1 was tested. Which INHIBITION did it give?
Answer: 47.6%

Question: Cc1nn(CN(Cc2ccsc2)C2CC2)c(=O)c2noc(C)c12 was tested. Which INHIBITION did it give?
Answer: 63.8%

Question: For Cc1cc(CCC(N)=O)cc(C2CCCN2Cc2ccccn2)n1 (configuration not stated), which INHIBITION is on record?
Answer: 18.3%

Question: How did the INHIBITION turn out when Cc1cccc(CN2C(=O)OCC2CO)c1F (configuration not stated) was run?
Answer: -21.8%
